Potency and activity change, positive = activation data for seven compounds are collected here from PubChem BioAssay (Tox21).

Several values for one entry are separate records, joined by “and”; a condition that tells them apart may be missing. Equal values may be shown once. Values without a mark were called inactive. Results filed as inconclusive are left out. Activity calls are given as the source filed them. Unless noted, calls come from the whole dose curve; as a rule, active = well fitted curve in the direction sought with a large enough effect in the repeat runs; inconclusive = weak or mixed curves; inactive = no such curve, though single readings can be large; an effect the other way counts as inactive or inconclusive.

Assay [1] concerns the target Luciferin 4-monooxygenase (Photinus pyralis) (UniProt P08659). Kind of assay: qHTS assay to identify small molecule inhibitors of firefly luciferase (AID 1224835). Note: nearly all actives have a fitted effect of over 25% in size. A digest of the protocol: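 Quantitative HTS format; KM concentrations of both substrates. Purified P. pyralis FLuc activity quantified from luminescence images.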
Assay [2] is described as follows: qHTS assay to identify small molecule antagonists of the estrogen related receptor signaling pathway with the pleiotropic PPARgamma coactivator (PGC) from Tox21 10K library - cell viability counter screen (AID 1224840; active = well fitted cell-killing curve with a large enough effect in the repeat runs, not every such curve was filed as active; note: nearly all actives have a fitted effect of over 40% in size). In a few lines:
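PGC/ERR cells, 2,000/well; 6 h pre-incubation 37 C/5% CO2; cpd in DMSO via pin tool; 17.5 h 37 C; CellTiter-Fluor, 30 min; fluorescence.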

The nature of assay [3]: qHTS assay to identify small molecule antagonists of the estrogen related receptor signaling pathway with the pleiotropic PPARgamma coactivator (PGC) from Tox21 10K library (AID 1224841; call rule not given here; note: actives are mostly falling curves and most rising ones were filed inactive; nearly all actives have a fitted effect of over 50% in size; note: potency is the fitted concentration of half-maximal effect). A digest of the protocol:
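PGC/ERR cell line, 2,000 cells/well; 6 h pre-incubation 37 C/5% CO2; compounds (DMSO) pinned in; 18 h, 37 C; One-Glo, 30 min RT; luminescence.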

Assay [4] in a line: qHTS assay to identify small molecule agonists of the estrogen related receptor signaling pathway with the pleiotropic PPARgamma coactivator (PGC) from Tox21 10K library (AID 1224842). Note: nearly all actives have a fitted effect of over 15% in size. Note: potency is the fitted concentration of half-maximal effect. A digest of the protocol:
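PGC/ERR reporter cells (NTP line) were seeded 2,000 per well, rested 6 h at 37 C/5% CO2, then pin-dosed with compounds in DMSO for 18 h at 37 C; luciferase read by One-Glo luminescence after 30 min at room temperature.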

In assay [5] the target is Thyrotropin receptor (Homo sapiens) (UniProt P16473). The experiment in a line: qHTS assay to identify small molecule agonists of the thyroid stimulating hormone receptor (TSHR) signaling pathway (AID 1224843; calls by dose curve; note: nearly all actives have a fitted effect of over 45% in size). A digest of the protocol: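 Cell line HEK293 with TSHR; density 800/well. Exposure 30 min RT. Readout HTRF cAMP (cAMP-d2/anti-cAMP-cryptate), 1 h RT before reading.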

Assay [6] in a line: qHTS assay to identify small molecule agonists of the hypoxia (HIF-1) signaling pathway - cell viability counter screen (AID 1224844; calls by dose curve; note: nearly all actives have a fitted effect of over 50% in size; note: potency is the fitted concentration of half-maximal effect). In a few lines:
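ME-180 HRE-bla cells, 2,000/well, 0.5% dialyzed FBS; 5 hr settle, 17 hr compound at 37C/5% CO2; CCF4-AM reporter read first, then CellTiter-Glo luminescence after 30 min RT.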

Assay [7] is described as follows: qHTS assay to identify small molecule agonists of H2AX - cell viability counter screen (AID 1224847; calls by dose curve; note: nearly all actives have a fitted effect of over 30% in size; note: potency is the fitted concentration of half-maximal effect). A digest of the protocol: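 For this counter screen, overnight-attached CHO-K1 cells received test compounds (15 concentrations, 0.76% DMSO final); 3 hr later at 37C, CellTiter-Glo reagent was added and luminescence recorded after 30 min at room temperature.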
The nature of assay [8]: qHTS assay to identify small molecule agonists of the estrogen related receptor (ERR) signaling pathway from Tox21 library (AID 1224849; calls by dose curve; note: nearly all actives have a fitted effect of over 15% in size). The conditions noted are these: ERR reporter cell line, ONE-Glo luciferase, 18 h. A digest of the protocol: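 ERR cells, 6 h pre-incubation 37 C/5% CO2; cpd in DMSO pinned; 18 h 37 C; ONE-Glo added, 30 min RT; luminescence read. Agonist mode, qHTS.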

Assay [9] is described as follows: qHTS RealTime-Glo MT Cell Viability Assay in HepG2 cells - 24 hour (AID 1224867). Note: nearly all actives have a fitted effect of over 50% in size. A digest of the protocol:
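Cells + NanoLuc/prosubstrate dispensed (600 cells/well) → 5 h at 37 C/5% CO2 → compounds in DMSO transferred → 40 h incubation at 37 C, luminescence read at 0, 8, 16, 24, 32, 40 h.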

The nature of assay [10]: A CellTox Green Cytotoxicity Assay to monitor cytotoxicity in HEK293 cells - 0 hour (AID 1224869). Note: nearly all actives have a fitted effect of over 50% in size. In a few lines: (§1)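 Nonlytic real-time cytotoxicity: HEK293 + CellTox Green reagent plated, 5 h preincubation, pintool compound addition (23 nL in DMSO), 37 C for 40 h, fluorescence measured at successive time points.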
The nature of assay [11]: qHTS RealTime-Glo MT Cell Viability Assay in HepG2 cells - 40 hour (AID 1224870). Note: nearly all actives have a fitted effect of over 50% in size. A digest of the protocol: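 HepG2 cells mixed with RealTime-Glo MT reagents (NanoLuc plus cell-permeant prosubstrate) were seeded at 600 cells/well, incubated 5 h at 37 C/5% CO2, then pinned with compounds in DMSO; nonlytic luminescence tracked viability during 40 h treatment.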
Assay [12] is described as follows: A CellTox Green Cytotoxicity Assay to monitor cytotoxicity in HEK293 cells - 40 hour (AID 1224871). Note: nearly all actives have a fitted effect of over 45% in size. Note: potency is the fitted concentration of half-maximal effect. In a few lines: as §1
Assay [13] in a line: qHTS assay to identify small molecule agonists of the constitutive androstane receptor (CAR) signaling pathway - cell viability counter screen (AID 1224836). Note: nearly all actives have a fitted effect of over 45% in size. In a few lines:
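Double-stable HepG2 hepatoma cells (hCAR plus CYP2B6-2.2kb) are treated for 23 h at 37 C with test compounds in 15-point concentration series. PK11195 at 0.75 uM final is co-added. Cell viability is quantified by CellTiter-Fluor.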

Assay [14] in a line: qHTS assay to identify small molecule antagonists of the constitutive androstane receptor (CAR) signaling pathway - cell viability counter screen (AID 1224837). Note: nearly all actives have a fitted effect of over 45% in size. A digest of the protocol:
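HepG2-CYP2B6-hCAR cells, 2500/well, 4 hr pre-incubation; compound titration, 15 conc.; CITCO 50 nM final; 23 hr, 37 C/5% CO2; CellTiter-Fluor, fluorescence intensity.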

The target of assay [15] is Nuclear receptor subfamily 1 group I member 3 (Homo sapiens) (UniProt Q14994). The experiment in a line: qHTS assay to identify small molecule agonists of the constitutive androstane receptor (CAR) signaling pathway (AID 1224839).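 For activation: HepG2 cells stably carrying human CAR and a CYP2B6 luciferase reporter.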 Note: nearly all actives have a fitted effect of over 15% in size. Note: potency is the fitted concentration of half-maximal effect. In a few lines:
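Readout: firefly luciferase luminescence via ONE-Glo. System: HepG2 double-stable for hCAR and CYP2B6-2.2kb. Conditions: 15-point compound titration, PK11195 at 0.75 uM final, 24 h incubation.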

Assay [16] is described as follows: qHTS assay to identify small molecule agonists of H2AX (AID 1224845; active = well fitted activation curve with a large enough effect in the signal ratio in the repeat runs, not every such curve was filed as active; the % refers to the signal ratio). A digest of the protocol:
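Wild-type CHO-K1 cells plated overnight, then exposed 3 hr at 37C to compounds at 15 concentrations (0.76% DMSO). Lysed, then HTRF anti-pH2AX(S139)-cryptate/anti-H2AX-d2 detection after 24 hr at room temperature; emissions 665 and 620 nm.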

A short description of assay [17]: qHTS assay to identify small molecule antagonists of the estrogen related receptor (ERR) signaling pathway from Tox21 library (AID 1224848). Note: nearly all actives have a fitted effect of over 50% in size. Note: potency is the fitted concentration of half-maximal effect. In a few lines:
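Screening used an ERR reporter line supplied by NTP, exposed for 18 h at 37 C to library compounds delivered in DMSO. Signal was luciferase luminescence developed with ONE-Glo at room temperature for 30 min.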

The nature of assay [18]: qHTS RealTime-Glo MT Cell Viability Assay in HEK293 cells - 32 hour (AID 1224868). Note: nearly all actives have a fitted effect of over 50% in size. Note: potency is the fitted concentration of half-maximal effect. A digest of the protocol: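 Tox21 10K qHTS, HEK293, 600 cells/well, RealTime-Glo reagent co-dispensed with cells; 5 h preincubation, compound by pintool, 37 C, luminescence at 0–40 h.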
Assay [19] concerns the target Nuclear receptor subfamily 1 group I member 3 (Homo sapiens) (UniProt Q14994). Kind of assay: qHTS assay to identify small molecule antagonists of the constitutive androstane receptor (CAR) signaling pathway (AID 1224838).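 Note: HepG2 cells stably expressing hCAR with CYP2B6 luciferase reporter stimulated by CITCO; nearly all actives have a fitted effect of over 40% in size.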 A digest of the protocol:
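HepG2-CYP2B6-hCAR cells; 4 h pre-incubation; cpd (15 conc) + CITCO 50 nM final; 24 h, 37 C/5% CO2; ONE-Glo, luminescence.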

The nature of assay [20]: qHTS assay to identify small molecule agonists of the hypoxia (HIF-1) signaling pathway (AID 1224846; active = well fitted activation curve with a large enough effect in the signal ratio in the repeat runs, not every such curve was filed as active; the % refers to the signal ratio). A digest of the protocol:
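Cell line: CellSensor HRE-bla ME-180; 2,000 cells/well; 0.5% dialyzed FBS; 5 h preincubation; DMSO compound pin transfer; 17 h, 37C, 5% CO2; CCF4-AM added; bla FRET signal scored for activation.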
% is set by controls: 0 for no effect and ±100 for the full control effect.

Sequence of Nuclear receptor subfamily 1 group I member 3 (Homo sapiens) (Q14994 whole entry, looked up): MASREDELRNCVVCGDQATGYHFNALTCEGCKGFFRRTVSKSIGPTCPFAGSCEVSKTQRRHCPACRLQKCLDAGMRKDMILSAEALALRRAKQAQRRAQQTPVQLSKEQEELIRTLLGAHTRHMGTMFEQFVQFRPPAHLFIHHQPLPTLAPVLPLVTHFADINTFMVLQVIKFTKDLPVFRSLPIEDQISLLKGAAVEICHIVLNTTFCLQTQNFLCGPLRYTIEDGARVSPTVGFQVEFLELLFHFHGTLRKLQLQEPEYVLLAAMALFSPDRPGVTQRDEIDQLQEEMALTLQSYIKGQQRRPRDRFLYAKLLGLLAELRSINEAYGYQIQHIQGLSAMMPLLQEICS
Sequence of Thyrotropin receptor (Homo sapiens) (P16473 whole entry, looked up): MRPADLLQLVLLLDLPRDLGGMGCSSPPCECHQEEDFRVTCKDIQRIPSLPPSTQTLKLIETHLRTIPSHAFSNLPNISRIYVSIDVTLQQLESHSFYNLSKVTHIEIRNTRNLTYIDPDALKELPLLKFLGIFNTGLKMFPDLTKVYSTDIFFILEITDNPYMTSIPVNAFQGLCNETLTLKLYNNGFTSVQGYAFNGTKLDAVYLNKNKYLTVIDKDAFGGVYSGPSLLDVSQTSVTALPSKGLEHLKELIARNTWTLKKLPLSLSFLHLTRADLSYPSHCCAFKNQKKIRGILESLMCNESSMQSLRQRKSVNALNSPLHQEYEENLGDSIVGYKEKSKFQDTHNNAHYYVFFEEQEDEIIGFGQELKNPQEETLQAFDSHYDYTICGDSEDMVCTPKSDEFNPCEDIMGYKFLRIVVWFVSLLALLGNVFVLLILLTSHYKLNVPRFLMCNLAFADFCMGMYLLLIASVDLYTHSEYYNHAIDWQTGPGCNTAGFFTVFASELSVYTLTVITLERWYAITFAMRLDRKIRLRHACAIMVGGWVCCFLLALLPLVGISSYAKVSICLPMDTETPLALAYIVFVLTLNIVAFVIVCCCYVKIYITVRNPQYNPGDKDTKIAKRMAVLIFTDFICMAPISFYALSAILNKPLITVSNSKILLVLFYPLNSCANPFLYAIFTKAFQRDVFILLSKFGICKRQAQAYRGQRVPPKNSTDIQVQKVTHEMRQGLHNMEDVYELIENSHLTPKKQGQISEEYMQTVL
Sequence of Luciferin 4-monooxygenase (Photinus pyralis) (P08659 whole entry, looked up): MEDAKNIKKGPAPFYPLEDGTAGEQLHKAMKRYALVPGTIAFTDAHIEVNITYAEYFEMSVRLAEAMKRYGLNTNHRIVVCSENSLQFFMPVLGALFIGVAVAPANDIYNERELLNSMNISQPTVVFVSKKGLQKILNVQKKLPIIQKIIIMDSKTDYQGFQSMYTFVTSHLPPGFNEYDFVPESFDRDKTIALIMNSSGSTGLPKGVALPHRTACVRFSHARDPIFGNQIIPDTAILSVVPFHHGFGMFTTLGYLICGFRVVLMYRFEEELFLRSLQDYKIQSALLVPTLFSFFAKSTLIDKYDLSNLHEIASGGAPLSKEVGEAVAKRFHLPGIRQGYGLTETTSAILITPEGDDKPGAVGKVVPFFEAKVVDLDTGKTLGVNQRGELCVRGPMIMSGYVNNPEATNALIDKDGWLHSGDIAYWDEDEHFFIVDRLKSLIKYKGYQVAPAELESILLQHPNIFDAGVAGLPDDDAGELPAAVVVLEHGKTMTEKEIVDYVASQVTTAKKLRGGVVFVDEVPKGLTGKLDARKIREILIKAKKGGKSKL

Turning to `CC(C)=CCNc1ncnc2c1ncn2[C@@H]1O[C@H](CO)[C@@H](O)[C@H]1O`, the Potency entry in assay [1], in assay [2], in [3], in assay [5], in assay [9] and in assay [10] was “inactive” each time. In addition, the Potency result in assay [11] and in [12] was “inactive” in each case. The Potency was 5.96 µM (active) in assay [4], 8.49 µM (active) in [6] and 1.96 µM (active) in assay [7]. Moreover, the activity change, positive = activation in assay [8] (at 42.5 µM (top of the series)) was -51%.

For `C=C(CC)C(=O)c1ccc(OCC(=O)O)c(Cl)c1Cl`, the Potency entry in [13], in [14], in assay [2], in [4], in [5] and in assay [16] was “inactive” each time. The Potency result in assay [9], in [18], in [10], in assay [11] and in assay [12] was “inactive” each time. For the same compound, the Potency in assay [15] was 3.35 µM (active); in assay [3] it was 30.4 µM (active) and 29.8 µM (active); in assay [6], 19.4 µM (active) and 21.3 µM (active); in [17] it was 68.1 µM (active). Besides, the results for the activity change, positive = activation in [8] (at 42.5 µM (top of the series)) and in assay [8] (at 92.4 µM (top of the series)) were -17.8% and -55%, respectively.

Turning to `COC1=C(OC)C(=O)C(CCCCCCCCCCO)=C(C)C1=O`, the Potency result in assay [13], in assay [14], in assay [15], in [2], in assay [4] and in [10] was “inactive” throughout. The Potency result in assay [11] and in assay [12] was “inactive” throughout. Besides, the Potency in [17] is 18.8 µM (active); in [18] it was 5.35 µM (active). For the same compound, in assay [8] (at 42.5 µM (top of the series)), the activity change, positive = activation was -46.7%.

On to `CCC(COC(=O)CCS)(COC(=O)CCS)COC(=O)CCS`, for which the Potency entry in assay [13], in assay [14], in assay [19], in assay [15], in assay [2] and in [3] was “inactive” throughout. Further, the Potency entry in assay [4], in assay [5], in assay [6], in [16], in assay [20] and in assay [7] was “inactive” in each case. Also, the Potency entry in assay [9], in assay [18], in [10], in assay [11] and in [12] was “inactive” each time. The activity change, positive = activation in assay [8] (at 92.4 µM (top of the series)) was 4.52%.

Take `CCCC(=O)OC(C)(C)Cc1ccccc1`: the Potency result in [13], in assay [14], in assay [19], in [15], in [2] and in [6] was “inactive” throughout. For the same compound, the Potency entry in assay [16], in [20], in assay [7], in assay [9], in [18] and in assay [10] was “inactive” in each case. Moreover, in assay [11], the Potency entry is “inactive”. Further, the Potency in assay [12] is 24.5 µM (active).

As to `C#C[C@]1(OC(C)=O)CC[C@H]2[C@@H]3CCC4=C/C(=N/O)CC[C@@H]4[C@H]3CC[C@@]21CC`, the Potency entry in assay [13], in [14], in [19], in [15], in [2] and in assay [4] was “inactive” each time. Besides, the Potency result in assay [9], in assay [10] and in [11] was “inactive” in each case. Further, the activity change, positive = activation in assay [8] (at 42.5 µM (top of the series)) was -41.4%.

In the case of `COc1cc(/C=C/c2ccccc2)oc(=O)c1`, the Potency result in assay [13], in assay [14], in assay [19], in [2], in [3] and in assay [5] was “inactive” each time. In addition, the Potency entry in assay [6], in assay [16], in assay [20], in [7], in assay [17] and in [9] was “inactive” each time. The Potency result in assay [10], in assay [11] and in assay [12] was “inactive” throughout. Further, the Potency in assay [15] is 7.96 µM (active); in assay [4] it was 5.64 µM (active). In addition, the activity change, positive = activation in [8] (at 92.4 µM (top of the series)) is 36.4% (active).
